A selection: hits, their analogues and other compounds. The true share with any hit is near 4%.
Wnt act: Wnt/beta-catenin pathway activation | 300,000 compounds, 1.2% hits | Wnt/beta-catenin reporter cell assay, activator, plate reader | activation, % at 9.35 µM; in the data active = activation above about 30%, passing the limit was not always enough; inconclusive = no clear call, values can overlap the other calls;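 note: 0% = neutral control wells and 100% = positive control wells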
esBAF inh: blocks esBAF chromatin remodeling in mouse ES cells; Bmi1-luciferase knock-in reporter, 24 h; 100% = twice the neutral-well signal; reporter increase, % at 12.5 µM; 350,000 compounds, 2% hits; in the data active = activation above about 40%; inconclusive = no clear call, values can overlap the other calls;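 note: 0% = median of the plate's neutral control wells and 100% = double that signal; a rise in the Bmi1 reporter signal indicates esBAF inhibition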
EBV LMP1 NFkB: inhibitors of Epstein-Barr LMP1-induced NF-kappaB reporter. LMP1-induced NF-kappaB luciferase reporter cells, luminescence. 350,000 compounds, 0.69% hits. inhibition, % at 12.5 µM; in the data active = inhibition above about 41%; inconclusive = no clear call, values can overlap the other calls;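 note: 0% = neutral control wells and 100% = reference inhibitor control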
MITF TRPM1 HTS: increases MITF-driven TRPM1 promoter luciferase signal; SK-MEL-5 TRPM1-promoter luciferase, 24 h; % of positive control, neutral wells = 0; activation, % at 12.5 µM; 300,000 compounds, 0.75% hits; AID 588334;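 active = mean activation of at least 80% with every replicate also reaching 80%; inconclusive = mean reaches 80% but some replicate falls short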;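 note: 0% = neutral control wells and 100% = parthenolide positive control wells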
C2C12 statin: suppressors of simvastatin-induced myotoxicity in C2C12 myotubes. AID 602340. ATP luminescence, 48 h; scaled: DMSO 0, geranylgeraniol control 100. rescue of ATP level, % at 7.49 µM. 330,000 compounds, 0.78% hits;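 active = mean ATP rescue above about 67%, or every replicate alone reaching that limit, limit read from the data, passing the limit was not always enough; inconclusive = no clear call, values can overlap the other calls; inactive = mean under the limit and some replicate under it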;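 note: myotubes were challenged with 10 µM simvastatin during compound exposure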
MITF TRPM1 inh: inhibitors of MITF-driven TRPM1 promoter in melanoma cells | inhibition, % at 12.5 µM | 330,000 compounds, 0.83% hits | SK-MEL-5 TRPM1 promoter luciferase, 24 h;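 active = mean inhibition across replicates of 60% or more, whatever share of single replicates reaches that level; inconclusive = some that reach 60%, reason not given; inactive = mean inhibition across replicates below 60%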
* hit, by the source's call; ! = not confirmed by another sample.

How did Cc1ccc(NS(=O)(=O)c2ccc(C)c(C(=O)N3CCN(C)CC3)c2)cc1 do in these assays?
esBAF inh: -5; EBV LMP1 NFkB: -3; MITF TRPM1 HTS: -1; C2C12 statin: 123*; MITF TRPM1 inh: 4

Results for COc1cc(NC(=O)C2CC3CCC2C3)c(OC)cc1Cl (configuration not stated) ?
Wnt act: -2; esBAF inh: -15; EBV LMP1 NFkB: 5; C2C12 statin: -1; MITF TRPM1 inh: 9

Results for Cc1ccc(Nc2ncnc(-n3cccc3)n2)cc1Cl ?
Wnt act: 53*; EBV LMP1 NFkB: -74; MITF TRPM1 HTS: 41; MITF TRPM1 inh: -38

What do the screens show for `COc1ccc(S(=O)(=O)N2CCN(CC(=O)Nc3ccccc3Cl)CC2)cc1`?
Wnt act: -1; esBAF inh: -7; EBV LMP1 NFkB: 1; MITF TRPM1 HTS: -1; C2C12 statin: 5; MITF TRPM1 inh: 4

What do the screens show for `COC(=O)C(CC(=O)c1ccc(Cl)cc1)c1ccc(C(C)C)cc1` (configuration not stated)?
EBV LMP1 NFkB: -12; MITF TRPM1 HTS: 31; MITF TRPM1 inh: -25

Results for Cc1cccnc1-n1c(CCN2C(=O)c3ccccc3C2=O)nc2ccccc2c1=O ?
esBAF inh: 0; EBV LMP1 NFkB: -3; MITF TRPM1 HTS: 2; C2C12 statin: 72*; MITF TRPM1 inh: 1

What do the screens show for `COc1cc(C(=O)NNC(=O)C2CCCC2)cc(OC)c1OC`?
Wnt act: 1; esBAF inh: -4; EBV LMP1 NFkB: 11; MITF TRPM1 HTS: -7; C2C12 statin: 18; MITF TRPM1 inh: 8

How did CCCn1c(C)cc(C(=O)CN2C(=O)c3ccccc3S2(=O)=O)c1C do in these assays?
Wnt act: -14; esBAF inh: -83; EBV LMP1 NFkB: 82*; C2C12 statin: 1

How did CCOc1ccc(NC(=O)CN(C)S(=O)(=O)c2cccs2)cc1 do in these assays?
esBAF inh: 54*; EBV LMP1 NFkB: -2; MITF TRPM1 HTS: 40; C2C12 statin: -4; MITF TRPM1 inh: -41

What do the screens show for `COc1ccc(CN2C(=O)CCC2(C)C(=O)NCc2cccnc2)c(OC)c1` (configuration not stated)?
Wnt act: -2; esBAF inh: 9; EBV LMP1 NFkB: 4; MITF TRPM1 HTS: 0; C2C12 statin: 92*; MITF TRPM1 inh: 0

How did Cc1c(C#N)c2ncnc(-c3ccccc3)c2n1-c1ccccc1 do in these assays?
esBAF inh: -3; EBV LMP1 NFkB: 8; MITF TRPM1 HTS: -11; C2C12 statin: -9; MITF TRPM1 inh: 12

How did COc1ccccc1C1=NC(c2ccc(C)cc2)N=C1C (configuration not stated) do in these assays?
Wnt act: 52*; EBV LMP1 NFkB: -10; MITF TRPM1 HTS: 46; MITF TRPM1 inh: -44

How did O=C(C[C@@H]1CC[C@H]2[C@@H](COC[C@H](O)CN2Cc2ccc3c(c2)OCO3)O1)N1CCCCC1 do in these assays?
esBAF inh: -2; C2C12 statin: -33

Results for CCOC(=O)c1c2c(n(C)c1C)C(=O)C(=O)c1ccc(Br)cc1-2 ?
esBAF inh: -80; EBV LMP1 NFkB: 77*; C2C12 statin: -295; MITF TRPM1 inh: 87*

Results for O=C(O)CCCCCNc1nc(=S)[nH]c2ccccc12 ?
esBAF inh: -5; EBV LMP1 NFkB: -1; C2C12 statin: 3; MITF TRPM1 inh: -7

Results for CCCCN(C(=O)c1ccco1)c1c(N)n(CCC)c(=O)[nH]c1=O ?
Wnt act: 4; esBAF inh: 0; EBV LMP1 NFkB: -2; MITF TRPM1 HTS: 19; C2C12 statin: 0; MITF TRPM1 inh: -14

What do the screens show for `Cc1cc(=O)oc2cc(OCC(=O)NC3CC(C)(C)NC(C)(C)C3)ccc12`?
Wnt act: 1; esBAF inh: 0; EBV LMP1 NFkB: -4; MITF TRPM1 HTS: 4; C2C12 statin: 8; MITF TRPM1 inh: -4

How did O=C(Nc1c(C(=O)O)[nH]c2ccccc12)c1cccc(C(F)(F)F)c1 do in these assays?
Wnt act: -3; EBV LMP1 NFkB: -5; MITF TRPM1 HTS: -9; MITF TRPM1 inh: 8

Results for CC1CCCC(C)N1CCCNC(=O)c1ccc2nc(N3CCOCC3)sc2c1 (configuration not stated) ?
Wnt act: -1; esBAF inh: -2; EBV LMP1 NFkB: -7; MITF TRPM1 HTS: 4; C2C12 statin: -11; MITF TRPM1 inh: -7

Results for Brc1ccc(-c2noc(CCc3ccccc3)n2)o1 ?
Wnt act: 14; esBAF inh: 50*; EBV LMP1 NFkB: -44; MITF TRPM1 HTS: 38; C2C12 statin: 3; MITF TRPM1 inh: -37
